Bioassay records as filed in PubChem BioAssay.
697 NFkB inh: inhibitors of PMA/ionomycin-induced NF-kB reporter, 697 cells, primary screen, B-cell NF-kB inhibitor project, cell-based, luminescence, uHTS; 0.33% of 330,000 active; AID 435022, 2010; inhibition, % at 4 µM; 697 B-cell NF-kB luciferase reporter, 16 h; in the data active means inhibition above about 35%
GalR3 antag: GalR3 antagonists in HEK293 cells, primary screen, cell-based, fluorescence readout | HEK293 GalR3-CNG cAMP membrane potential fluorescence; galR3 body fused to GalR1 C-terminus | Galanin receptor type 3 (Homo sapiens), O60755 | 0.44% of 360,000 active | inhibition, % at 3 µM;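 active means inhibition above the screen-wide average plus 3 SD, cut at about 13% in these data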;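 further: forskolin and galanin both at EC90 stimulate the cells; cAMP rise reported by CNG channel membrane potential dye signal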
COUP-TFII inh: NR2F2 transcriptional activity inhibitors, primary screen, cell-based, luciferase reporter, HEK293T, luminescence; inhibition, % at 8.6 µM; AID 686940, 2013; 0.7% of 370,000 active; COUP transcription factor 2 (Homo sapiens), P24468; HEK293T NGFI-A luciferase reporter;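 active means inhibition above a per-plate cutoff, mean inhibition of test wells between control levels plus 3 SD, cut at about 38% in these data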;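 further: cells cotransfected with COUP-TFII expression vector driving the NGFI-A reporter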
Target sequence (P24468 whole entry, looked up): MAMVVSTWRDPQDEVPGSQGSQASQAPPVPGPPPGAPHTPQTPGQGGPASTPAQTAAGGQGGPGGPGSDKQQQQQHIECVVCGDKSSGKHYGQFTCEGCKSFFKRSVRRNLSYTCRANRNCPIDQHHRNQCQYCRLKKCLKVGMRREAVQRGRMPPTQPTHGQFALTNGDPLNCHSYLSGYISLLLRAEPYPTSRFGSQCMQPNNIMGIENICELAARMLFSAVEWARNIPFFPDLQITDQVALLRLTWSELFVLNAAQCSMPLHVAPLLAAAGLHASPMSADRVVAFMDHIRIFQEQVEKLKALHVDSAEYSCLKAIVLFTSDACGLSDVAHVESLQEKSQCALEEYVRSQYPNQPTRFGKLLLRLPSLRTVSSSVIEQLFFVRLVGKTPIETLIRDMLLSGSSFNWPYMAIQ
Gli-Sufu block: Gli-Sufu pathway antagonists, primary screen, luciferase luminescence, Sufu-KO-LIGHT cells, uHTS | Sufu-KO-LIGHT fibroblasts, Gli luciferase reporter luminescence | inhibition, % at 5 µM | 0.74% of 340,000 active | AID 588413, 2011;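 active means inhibition above about 55%, limit read from the data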
Jurkat NFkB inh: inhibitors of induced NF-kB luciferase reporter, primary screen, TCR NF-kB activation inhibitor project, cell-based, luminescence, uHTS | Jurkat, PMA/ionomycin-induced NF-kB luciferase reporter | inhibition, % at 4 µM | 0.53% of 330,000 active; in the data active means inhibition above about 50%
Gli antag conf: Gli-SUFU pathway antagonists, confirmation, single concentration, luciferase luminescence, Sufu-KO-LIGHT cells; shares compounds with Gli-Sufu block; 40% of 2,500 active; Gli luciferase reporter; inhibition, % at 5 µM;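 active means mean inhibition at 5 µM reaching about 45%, limit read from the data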
SufuKO cytotox: cytotoxicity in Sufu-KO-LIGHT cells, confirmation, cytotoxicity control for Gli-SUFU antagonist project, cell-based, ATP luminescence, single concentration. cytotoxicity, % at 5 µM. 32% of 2,500 active. AID 651994, 2013. shares compounds with Gli-Sufu block;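 active means mean cytotoxicity at 5 µM above about 25%, limit read from the data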;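 further: cells exposed to compound overnight for roughly 16 to 18 hours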
Wnt3a cs: Wnt3a reporter signal inhibition, confirmation, counter-screen for Gli-SUFU antagonist project, Wnt-LIGHT cells, luminescence, single concentration; shares compounds with Gli-Sufu block; Wnt3a-driven luciferase reporter; inhibition, % at 6.25 µM; 20% of 2,500 active; AID 651995, 2013;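 active means mean inhibition above about 25%, limit read from the data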
Numbers stand for hits; n = inactive; x = no result given. Hits are enriched below; roughly 2% of the tested compounds scored in any of these assays.

SMILES	697 NFkB inh	GalR3 antag	COUP-TFII inh	Gli-Sufu block	Jurkat NFkB inh	Gli antag conf	SufuKO cytotox	Wnt3a cs
O=C(CCn1nnc2ccccc21)N1CCN(c2ccccc2F)CC1	x	x	n	x	x	x	x	x
Cc1cccc(N(Cc2ccccc2)C(=O)CCl)c1	x	n	n	76.9	x	n	27.5	n
CC1(C)C2CCC1(C)C(OCC[N+](C)(C)CC(=O)OC1CCCCC1)C2 (stereo not given)	n	n	n	78.8	n	74.8	32.2	n
COc1ccc2cc(C(=O)N3CCN(c4ccccc4OC)CC3)[nH]c2c1	n	n	n	57	n	n	n	n
CC(C)CN1C(=O)[C@]2(CC(=O)N(C)C2c2ccccc2)c2cc(-n3cc(CCCC#N)nn3)ccc21 (stereo not given in full)	x	x	n	x	x	x	x	x
O=C(Cc1csc(Nc2nc(=S)[nH]c3ccccc23)n1)NCCCN1CCN(c2ccccc2F)CC1	n	n	n	86	n	n	n	n
COc1ccc(S(=O)(=O)Nc2cccc(F)c2C)cc1C(=O)N1CCOCC1	n	n	n	n	n	x	x	x
CN[C@H]1C[C@H]2c3cc(-c4ccccc4C)ccc3CCN2C[C@H]1[C@H](C)O	x	x	n	x	x	x	x	x
O=S1(=O)c2c(cccc2N2CC[C@H](O)C2)OCCCN1C1CC1	x	x	n	x	x	x	x	x
CCOC(=O)C1(CCCc2ccccc2)CCN(Cc2nccn2CC)CC1	n	n	n	n	n	n	n	n
CCC[C@H]1[C@@H](N(C)Cc2cccs2)CC[C@@]23CCCN2C(=O)CCC[C@@H]13	x	x	n	x	x	x	x	x
Cc1ccc(CSc2ccc3nnc(-c4cccnc4)n3n2)cc1	n	n	n	n	n	n	n	n
COc1ccccc1CNC(=O)C(=O)NCCC1CCCCN1S(=O)(=O)c1ccc(C)cc1 (stereo not given)	n	n	n	n	n	n	n	n
CN1CCC(=C2c3ccccc3CCc3sccc32)CC1	n	x	x	n	n	x	x	x
COc1cc(C)nc(NCc2ccccc2)n1	n	n	n	n	n	x	x	x
O=C(CSCSCC(=O)NCC1CCCO1)NCC1CCCO1 (stereo not given)	n	n	n	95.6	n	n	n	n
NC(=O)CC(NC(=O)c1ccccc1)c1ccc(N2CCC(Cc3ccccc3)CC2)c([N+](=O)[O-])c1 (stereo not given)	n	n	n	63	n	54	27	n
C[C@H]1C2CC(OC(=O)Nc3ccc4c(c3)OCO4)C(C2)[C@H]2CCCCN21 (stereo not given in full)	x	x	n	x	x	x	x	x
CC1Cc2ccccc2N1S(=O)(=O)c1cccc(C(=O)N2CCCCC2)c1 (stereo not given)	n	n	n	n	n	x	x	x
COC(=O)C1=C(C)N(C)C(=NCc2ccccc2C(F)(F)F)NC1c1cccc(F)c1 (stereo not given)	x	n	n	x	x	x	x	x
Cc1cccc(-c2cccc3c4c([nH]c23)[C@@H]2C[C@H](N(C)C(=O)c3ccccc3C)[C@H]([C@H](C)O)CN2CC4)c1	x	x	n	x	x	x	x	x
O=C(CSCCc1ccccn1)Nc1ccccn1	n	n	n	96	n	n	n	n
Cc1ccc(CNc2nc(C)cs2)cc1	n	n	n	73	n	n	n	n
COCc1cc(=O)[nH]c(Nc2nc3ccc(C)cc3o2)n1	n	n	n	n	n	63	26	n
C[C@H]1[C@@H](NC(=O)c2ccc(O)cc2)CC[C@@]23CCCN2C(=O)CCC[C@@H]13	x	x	n	x	x	x	x	x
SMILES	697 NFkB inh	GalR3 antag	COUP-TFII inh	Gli-Sufu block	Jurkat NFkB inh	Gli antag conf	SufuKO cytotox	Wnt3a cs
CCNC(=S)NNC(=O)c1cnccn1	x	x	n	x	x	x	x	x
Nn1c(SCc2cccc3ccccc23)nnc1-c1cc(-c2ccc(Cl)cc2)n[nH]1	x	x	n	x	x	x	x	x
COc1cc(C2C3=C(COC3=O)Oc3cc4c(cc32)OCO4)cc(OC)c1OC(C)=O (stereo not given)	x	n	n	63	x	50	63	n
O=C(N[C@H]1C/C=C\C[C@@H](CC(=O)N(CCO)Cc2ccccc2)C(=O)N[C@H](Cc2c[nH]c3ccccc23)COC1=O)OCC1c2ccccc2-c2ccccc21	n	n	n	n	n	52	n	n
C=CCN=C(NC#N)SC	n	n	n	58	n	n	n	n
CCN1CCCCC(NC(=O)c2ccccc2C)C1=O (stereo not given)	x	x	n	x	x	x	x	x
COc1ccc(-c2cnc3c(c2)CCC3(C#N)C#N)cc1	x	n	n	n	x	61	47	n
C=CCOC(=O)c1[nH]c2c(c1C)C(=O)CC(c1cc(OC)c(OC)c(OC)c1)C2 (stereo not given)	n	x	x	n	n	61	n	n
COc1cc(C2c3cc4c(cc3OC(NNC(N)=O)C2C)OCO4)cc(OC)c1OC (stereo not given)	x	n	n	56	x	55	62	n
CCn1nc(C)c(CN2CCCC(C(=O)c3cccc(OC(C)C)c3)C2)c1C (stereo not given)	n	n	n	71	n	n	n	40
COC(=O)[C@]12C[C@H](CC(=O)NCCC(C)C)C(=O)N(Cc3ccco3)C1=C[C@H](C(C)(C)C)O[C@@H]2C	x	x	n	x	x	x	x	x
O=C(OCC#CCSc1nnc(-c2cccs2)o1)c1ccc(F)cc1	x	x	n	x	x	x	x	x
C(=NN1CCCCCC1)c1cccc2ccccc12	x	n	n	n	x	x	x	x
O=S(=O)(NCc1cn(Cc2ccccc2)nn1)c1ccccc1Br	x	x	n	x	x	x	x	x
CCCCOc1ccc(C(=O)NCCCC(=O)N2CCCCC2)cc1	n	n	n	68	n	n	n	n
COc1cc(C(=O)N/N=C(\C)c2ccccn2)cc(OC)c1OC	n	n	n	n	n	x	x	x
CC1Cc2ccccc2N1S(=O)(=O)c1cccc(C(=O)c2nccn2C)c1 (stereo not given)	n	n	n	n	n	x	x	x
CC(=O)c1cnc2c(-c3ccc(Cl)cc3)cnn2c1C	n	n	n	n	n	x	x	x
C=CCn1c(C)cc(C2=NNC(=NC(C)(C)C)SC2)c1C	n	n	58	72	n	75	50	98
COc1ccc(N(CC(O)CN2CCCCC2)S(=O)(=O)c2ccc(C)cc2)cc1 (stereo not given)	n	n	n	n	n	x	x	x
